Measured values taken from PubChem BioAssay (EPA / NIEHS).
The source made the active and inactive calls. The calls were made as follows: active = hit-call score of the fitted dose curve at least 0.9, where 1 is the maximum; inactive = score below 0.9.

The compounds below were run against Transcriptional activator Myb (Homo sapiens) (UniProt P10242) (assay: ATG_Myb_CIS: Attagene CIS-FACTORIAL HepG2 Assay for human Myeloblastosis (Myb) Proto-Oncogene Transcription Factor (AID 2282986)). Settings: HepG2 Attagene CIS-FACTORIAL Myb reporter transcription; actives raise or lower the signal.
Method: ATG_CIS is a cell-based, multiplexed-readout assay that uses HepG2, a human liver cell line, with measurements taken at 24 hours after chemical dosing in a 24-well plate.ATG_Myb_CIS is one of 52 assay component(s) measured or calculated from the ATG_CIS assay. It is designed to make measurements of mRNA induction, a form of inducible reporter, as detected with fluorescence intensity signals by Reverse transcription polymerase chain reaction (RT-PCR) and Capillary electrophoresis technology.Data from the assay component ATG_Myb_CIS was analyzed into 1 assay endpoint. This assay endpoint, ATG_Myb_CIS, was analyzed with bidirectional fitting relative to DMSO as the negative control and baseline of activity. Using a type of inducible reporter, measures of mRNA for gain or loss-of-signal activity can be used to understand the reporter gene at the transcription factor-level as they relate to the gene MYB. Furthermore, this assay endpoint can be referred to as a primary readout, because this assay has produced multiple assay endpoints where this one serves a reporter gene function. To generalize the intended target to other relatable targets, this assay endpoint is annotated to the dna binding intended target family, where the subfamily is MYB proteins.
Human liver HepG2 cells are transiently transfected with multiple reporter transcription units (MRTUs) in 6-well plates using FuGene 6 reagent (Roche; 3 ml FuGene/1 mg DNA). The MRTU constructs are regulated by a cis-regulating element (promoter). […] A major difference between the CIS and TRANS system is that in CIS activities of endogenous TFs are measured, whereas the TRANS assay evaluates changes in activities of exogenous, chimeric NR-Gal4 proteins. […] At the end of 24 hour incubation, total RNA was isolated using TriZol reagent (Invitrogen). The isolated RNA is then reverse-transcribed using oligo(dT) primer and Mo-MLV reverse transcriptase (Invitrogen) with DNAse I (Ambion) treatment for 30 min. The one-tenth of the produced cDNA was amplified by PCR using Taq DNA polymerase (Invitrogen) and two reporter sequence-specific primers. The PCR products were fluorescently labeled by primer extension with 6-arboxyfluorescein (6-FAM) 5'-labeled reporter sequence-specific primer (2 min at 95 C, 20 s at 68 C and 10 min at 72 C) and these products were digested with 5U of HpaI (New England Biolabs) for 2h at 37 C. The fragments were purified using Qiaquick PCR columns (Qiagen), analyzed on an ABI 3130xL genetic analyzer (Applied Biosystems) with peak positions identified by using a set of X-rhodamine (ROX)-labeled MapMarker1000 molecular weight standards (BioVentures). The raw capillary electrophoresis data was processed using Attagraph software (Attagene).

Sequence of Transcriptional activator Myb (Homo sapiens) (P10242 whole entry, looked up): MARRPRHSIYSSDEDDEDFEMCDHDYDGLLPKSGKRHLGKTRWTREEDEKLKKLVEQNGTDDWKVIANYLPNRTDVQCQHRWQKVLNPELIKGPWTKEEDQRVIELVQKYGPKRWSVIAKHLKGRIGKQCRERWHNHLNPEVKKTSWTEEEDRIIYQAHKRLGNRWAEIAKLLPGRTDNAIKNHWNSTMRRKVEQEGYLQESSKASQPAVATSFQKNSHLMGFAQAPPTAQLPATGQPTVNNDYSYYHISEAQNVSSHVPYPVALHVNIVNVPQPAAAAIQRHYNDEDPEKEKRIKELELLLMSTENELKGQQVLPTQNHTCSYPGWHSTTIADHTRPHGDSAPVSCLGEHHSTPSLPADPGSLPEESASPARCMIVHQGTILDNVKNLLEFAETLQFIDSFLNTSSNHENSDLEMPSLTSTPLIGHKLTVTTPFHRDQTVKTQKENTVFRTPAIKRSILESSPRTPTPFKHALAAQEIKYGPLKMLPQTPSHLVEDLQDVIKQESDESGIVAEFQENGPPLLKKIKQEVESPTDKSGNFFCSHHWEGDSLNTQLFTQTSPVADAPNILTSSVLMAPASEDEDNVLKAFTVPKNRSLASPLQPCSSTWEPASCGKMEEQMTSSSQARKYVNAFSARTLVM

| Structure (SMILES) | outcome | AC50 |
| --- | --- | --- |
| CCCCCC(=O)OCC | inactive | – |
| CCOC(=O)/C=C\C(=O)OCC | inactive | – |
| CC1CCC(=O)C1=O (stereo not given) | inactive | – |
| CC(C)C(=O)OCCc1ccccc1 | inactive | – |
| COc1ccc(-c2coc3cc(O)cc(O)c3c2=O)cc1 | inactive | – |
| C/C=C/C=C/CCCCCCCO | inactive | – |
| CC1=CP(=O)(c2ccccc2)CC1 (stereo not given) | inactive | – |
| O=C(O)C1CCC(C(=O)O)CC1 (stereo not given) | inactive | – |
| CC(C)(CO)C(O)C(=O)NCCCO (stereo not given) | inactive | – |
| C=C1C[C@H]2[C@@H]3C=C(C)C4=CC(=O)CC[C@]4(C)[C@H]3CC[C@]2(C)[C@@]1(OC(C)=O)C(C)=O | inactive | – |
| CCCSSCCC | inactive | – |
| c1ccc(Nc2cccc3ccccc23)cc1 | – | 33.4 µM (active) |
| C=CC(=O)NC(C)(C)C | inactive | – |
| CCCc1ccc(O)c(OC)c1 | inactive | – |
| Clc1cccnc1 | inactive | – |
| CO[Si](CCCS)(OC)OC | inactive | – |
| Cc1cccc(C(C)(C)C)c1O | inactive | – |
| c1ccc2sc(SSN3CCOCC3)nc2c1 | inactive | – |
| CC(C)c1cc(C(C)C)cc(C(C)C)c1 | – | 176 µM (active) |
| CC(CC=O)CC(C)(C)C (stereo not given) | inactive | – |

| Structure (SMILES) | outcome | AC50 |
| --- | --- | --- |
| CC(=O)CC(=O)Nc1ccccc1C | inactive | – |
| c1ccc(-c2nc3ccccc3[nH]2)cc1 | inactive | – |
| O=C1CCCCCCCCCCCN1 | inactive | – |
| C=CC(=O)OCC(C)OCC(C)OCC(C)OC(=O)C=C (stereo not given) | – | 65.2 µM (active) |
| CC(CCC(=O)O)(c1ccc(O)cc1)c1ccc(O)cc1 | inactive | – |
| CCOC(=O)c1ccc(C)cc1 | inactive | – |
| CCOC(=O)CC(=O)c1ccccc1 | inactive | – |
| C=CCCCCCCCCOC(C)=O | inactive | – |
| CCOB(OCC)OCC | inactive | – |
| CCN1CCCC1=O | inactive | – |
| CCCCCCCCCCCCCC(=O)OC(C)C | inactive | – |
| O=C(O)CC(C(=O)O)S(=O)(=O)O (stereo not given) | inactive | – |
| CCCCCCCCCCCC(=O)OCC | inactive | – |
| CC(=O)CCC1=C(C)CCCC1(C)C | inactive | – |
| CCCCc1ccc(Cl)cc1 | inactive | – |
| CC(C)c1ccc2ncccc2c1 | inactive | – |
| CC(=O)OCC=C(C)C | inactive | – |
| CC(=O)OC1CCCCC1C(C)(C)C (stereo not given) | inactive | – |
| CC(=O)OCc1ccccc1 | inactive | – |
| [Cl][Sc]([Cl])[Cl] | inactive | – |
